A selection: hits, their analogues and other compounds. The true share with any hit is near 28%.
CYP2C19 activ: human CYP2C19 activators, primary screen, biochemical, luminescence. Cytochrome P450 2C19 (Homo sapiens), P33261. recombinant CYP2C19, luciferin-H EGE luminescence; hits give high values; 0 = fully inhibited enzyme, 1 = untreated enzyme. activation factor at 5 µM. 96,000 tested, under 10 active;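 active means activation factor of at least 2 at 5 µM in the primary screen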;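 further: 0 = wells with 2.5 mM tranylcypromine and 1 = vehicle-only wells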
CYP2C19 inhib: blockers of cytochrome P450 2C19 activity – biochemical, luminescence, ADME assay, primary screen. AID 778, 2007. P33261. inhibition, % at 5 µM. actives 21% (n = 96,000). CYP2C19 Supersomes, luciferin-H EGE luminescence, 30 min;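 active means CYP2C19 inhibition above a set limit at 5 µM in the primary screen, cut at about 50% in these data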;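 further: plate controls were negative control wells for no effect and 2.5 mM tranylcypromine positive control for full effect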
CYP2C9 activ: human CYP2C9 activators, primary screen, biochemical, luminescence; actives 1.4% (n = 96,000); activation factor at 5 µM; Cytochrome P450 2C9 (Homo sapiens), P11712; recombinant CYP2C9, luciferin-H conversion; hits give high values; factor 1 = untreated enzyme, 0 = blocked;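 active means activation factor of 2 or more for CYP2C9 at a 5 µM dose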;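 further: 0 = sulfaphenazole-blocked wells and 1 = vehicle-only wells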
Target sequence (P11712 whole entry, looked up): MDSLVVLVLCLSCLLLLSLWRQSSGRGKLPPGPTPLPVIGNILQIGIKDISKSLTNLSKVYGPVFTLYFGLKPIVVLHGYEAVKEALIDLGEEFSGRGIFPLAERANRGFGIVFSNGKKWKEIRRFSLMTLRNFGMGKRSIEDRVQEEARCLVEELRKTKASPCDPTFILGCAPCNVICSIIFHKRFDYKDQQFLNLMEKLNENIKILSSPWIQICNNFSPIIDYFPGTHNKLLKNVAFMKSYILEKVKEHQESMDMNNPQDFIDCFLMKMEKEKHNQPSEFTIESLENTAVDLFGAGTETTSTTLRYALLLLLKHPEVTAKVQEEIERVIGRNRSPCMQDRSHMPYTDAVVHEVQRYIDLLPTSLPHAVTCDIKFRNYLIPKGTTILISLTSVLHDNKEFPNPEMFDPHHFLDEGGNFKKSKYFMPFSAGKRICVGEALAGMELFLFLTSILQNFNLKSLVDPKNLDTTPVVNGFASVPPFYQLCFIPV
Mac1 fbg enh: enhancers of CD11b/CD18 adhesion to fibrinogen, primary screen, K562 cells, luminescence. Integrin beta-2 (Homo sapiens) + Integrin alpha-M (Homo sapiens), P05107+P11215. ATPlite luminescence. activation, % at 10 µM. actives 0.07% (n = 93,000);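 active means 10 µM primary screen giving 50% or more activity, confirmed by 40% or more on retest at that dose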
CYP2C9 inhib: blockers of cytochrome P450 2C9 activity – biochemical, luminescence, ADME assay, primary screen. AID 777, 2007. CYP2C9 Supersomes, luciferin-H conversion. actives 20% (n = 96,000). inhibition, % at 5 µM. P11712;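 active means blocking of liver enzyme CYP2C9 beyond about 50% at 5 µM, limit read from the data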
CD11b adhes inh: inhibitors of CD11b/CD18 adhesion to fibrinogen, primary screen, K562 cells, luminescence; actives 0.54% (n = 93,000); inhibition, % at 10 µM; Integrin beta-2 (Homo sapiens) + Integrin alpha-M (Homo sapiens), P05107+P11215; AID 1497, 2009; ATPlite luminescence; Mn2+ added to activate the integrin;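 active means primary inhibition of 50% or more at 10 µM, then 40% or more on retest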
Active calls of the source: *; · = no result shown.

SMILES	CYP2C19 activ	CYP2C19 inhib	CYP2C9 activ	Mac1 fbg enh	CYP2C9 inhib	CD11b adhes inh
O=C(NCc1ccccc1)C12CC3CC(CC(C3)C1)C2	0.7	31	1	-3	-3	6
CC(NC(=O)/C(C#N)=C/c1cn[nH]c1-c1ccccc1)c1ccccc1 (centres undefined)	0.6	39	0.7	-2	29	-6
CC1(C)Cc2c(c(N3CCOCC3)nc3snc(Br)c23)CO1	0.9	10	0.3	-2	67*	-4
Cc1cc(C)n2nc(S(=O)(=O)NC3CCCCC3)nc2n1	0.8	24	1	1	-5	-5
CCc1nc2sc3c(c2c(=O)n1N)CCC3	0.8	22	1	1	4	-4
CCOC(=O)C1CCCn2c1nc1sc3c(c1c2=O)CCCC3 (centres undefined)	0.3	66*	0.2	2	77*	-22
NC1=NC(c2cn(-c3ccccc3)nc2-c2cccs2)n2c(nc3ccccc32)N1 (centres undefined)	1.2	-16	1	1	-3	29
COc1ccc(/C(C#N)=C/c2c(-c3ccc(Cl)cc3)nc3c(C)cccn23)cc1	0.5	52*	0.4	·	57*	·
CC(C)(C)NC(=O)Cn1cc(C#N)c2cc(Br)ccc21	0.1	88*	0.8	14	21	-17
CC1CN(C(=O)COC(=O)[C@@H]2CC(O)CN2S(=O)(=O)c2ccc3c(c2)OCCO3)CC(C)O1 (some centres undefined)	·	·	·	2	·	-7
CC(CCc1ccccc1)NC(=O)c1cncc(Br)c1 (centres undefined)	0.7	31	0.8	-4	15	-20
COC(=O)c1sccc1NC(=S)N1CCC(C)CC1	0.8	21	0.8	-1	21	6
Cc1nn(-c2ccccc2)c2sc(C(=O)O)cc12	1	-3	1.2	-3	-16	1
COc1cccc(S(=O)(=O)NCc2ccc3c(c2)OCO3)c1	0	100*	0.1	0	91*	-11
O=C(c1ccco1)N1CCN(c2cc(C(F)(F)F)nc3ncnn23)CC1	1	-3	1.1	-2	-5	10
COc1cccc(C2CC(=O)Nc3cc(OC)c(OC)c(OC)c32)c1OC (centres undefined)	0.4	63*	0.5	-2	47	-28
c1ccc(-c2ccc(-c3cn4c(n3)CCC4)cc2)cc1	0.9	10	1	-1	-4	29
Cc1ccc(C)c(C(C)NC(=O)C2C3CCC(O3)C2C(=O)O)c1 (centres undefined)	0.9	5	0.9	0	6	-24
Cc1c(C(=O)Nc2ccncc2)oc2c1C(=O)CC(C)(C)C2	0	99*	0.1	1	94*	-6
CC1CCN(S(=O)(=O)c2ccc(Cl)cc2Br)CC1	0.3	68*	1.7	·	-71	·
CSc1nsc(SCC(=O)N2CCN(c3ccccc3)CC2)n1	0.3	73*	0.2	3	76*	0
COc1ccc(N2CCN(C(=O)CNC(=O)Cn3c(C)cc4ccccc4c3=O)CC2)cc1	1.1	-7	1.5	-4	-46	12
CCC1CCCCN1C(=O)c1nn2cccnc2c1Cl (centres undefined)	0.9	12	1.1	-3	-11	-4
COc1ccc(OC)c(N(CC(=O)Nc2ccc3c(c2)OCCO3)S(C)(=O)=O)c1	0.4	64*	0.2	-3	76*	-4
CCCn1c(SCC(=O)Nc2sc(C)c(C)c2C(=O)OC)nc2c1c(=O)n(C)c(=O)n2C	0.8	16	0.9	2	12	-17
COc1ccc(/C=C2\C(=O)NCC(=O)N2Cc2ccccc2)cc1	0.4	65*	0.5	0	53*	-8
Cc1cc2c(cc1C)CSC(c1ccc3ccccc3c1O)SC2	0.5	53*	0.1	3	92*	11
CN(CC(=O)N1CCCc2c1c(=O)oc1ccc(O)cc21)Cc1ccccc1	0	96*	0.3	1	67*	12
Cc1nn(C)c(C)c1S(=O)(=O)N(CC(=O)NCCCOC(C)C)c1ccc(C(C)C)cc1	0.5	46	0.7	-1	28	-8
O=C(NC1CCCc2ccccc21)c1cncc(Br)c1 (centres undefined)	0.8	18	0.9	0	11	-17

Screening data as filed in PubChem.
